# An excerpt weighted towards active compounds, which were near 7.9% of everything screened.
# HCV inh – inhibitors of hepatitis C virus infection | Potency, µM (highest dose often 41.8 µM), without a hit: at the top dose activity change, negative = inhibition, usual class: inhibitors | Huh7.5.1 HCVcc-Cre infection, luciferase reporter, 44 h | hit rate 3.4% among 340,000 | AID 651820; active = well fitted inhibition curve with a large enough effect; inconclusive = small, poorly fitted or top-dose-only effect, or another doubt; inactive = no such curve, though single readings can be large or run the other way; note: potency is the fitted concentration of half-maximal effect
#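 Seed cells (1,000/well) for 4 h; treat with compound and infect with HCVcc-Cre, moi about 0.5. Incubate 44 h, then detect luciferase activity.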
# Marburg entry inh – inhibitors of Marburg virus binding or cell entry | hit rate 1.8% among 300,000 | Marburg virus pseudotyped entry inhibition, cell reporter | Potency, µM (top dose mostly 37.8 µM), for inactives: at the top dose activity change, negative = inhibition, usual class: inhibitors; calls by dose curve; tested in HEK293 cells; note: potency is the fitted concentration of half-maximal effect
# LASV entry inh – blocks Lassa virus binding to or entry into cells; Lassa virus pseudotype entry inhibition, cell reporter; Potency, µM (series often up to 37.9 µM), for inactives: top-dose activity change, negative = inhibition, actives largely listed as inhibitors; hit rate 1.2% among 300,000; AID 540256; calls by dose curve; tested in HEK293 cells; note: potency is the fitted concentration of half-maximal effect; nearly all actives have a fitted effect of over 50% in size
# FMDV inh – blocks foot and mouth disease virus; FMDV antiviral cell-based qHTS; Potency, µM (doses to about 57.9 µM), for inactives: at the top dose activity change, negative = inhibition, actives largely listed as inhibitors; hit rate 1.2% among 410,000; calls by dose curve; tested in HEK293T cells; note: read-out not given here; potency is the fitted concentration of half-maximal effect; nearly all actives have a fitted effect of over 45% in size
# HCMV inh – inhibitors of human cytomegalovirus; hit rate 4.5% among 410,000; HFF cells, HCMV-luciferase reporter, 72 h; hits give low values; activity change, negative = inhibition, % at 57.5 µM; AID 1259415; in the data active = activity change below about -60%; inconclusive = no clear call, values can overlap the other calls; inactive = above about -39%
#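 Cell-based, HFFs, 1000 cells/well, 16 h 37C; cpds in DMSO + HCMV-luc, MOI 1 PFU/cell; 72 h 37C; OneGlo luminescence after 5 min RT; norm. to buffer vs Salinomycin 10uM.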
# An asterisk follows results filed as active; ? = inconclusive; nt = no result given; + = active, no number; [ ] = dose if it differs, or a comment. % is set by controls: 0 for no effect and ±100 for the full control effect.
SMILES,HCV inh,Marburg entry inh,LASV entry inh,FMDV inh,HCMV inh
N=c1ccn(Cc2cccc(F)c2)cc1,3.2µM*,-4%,4%,?,?
Cc1nn(-c2ccccc2)c(C)c1/C=N/NC(=O)CSc1nnc(SCc2ccc(Cl)cc2)s1,14µM*,?,9.2µM*,?,36
CC(=O)c1cc2c(cc1NC(=O)CSc1nnc(C3CC3)n1C)OCO2,nt,nt,nt,-3%,-14
O=C(N1CCN(c2ccc(F)cc2)CC1)C1(c2cccs2)CCOCC1,-15%,-3%,-2%,0%,-32
Cc1ccc(-c2csc(C3=C(O)CN(NC(=O)c4ccc([N+](=O)[O-])cc4)C3=N)n2)cc1,2%,-14%[46.1 µM],?,-5%,-28
O=C1NN(c2ccc(F)c(Cl)c2)C(=O)/C1=C\c1cccc(OC(=O)c2cccs2)c1,4%,11%,1%,28µM*,141
O=C(OC1CNC(C#Cc2cc3ncnc(Nc4ccc5c(cnn5Cc5ccccc5)c4)c3s2)C1)N1CCOCC1 (stereo unspecified),nt,nt,1.3µM*,nt,nt
N#CC1=C(N)Oc2n[nH]c(-c3ccc(F)cc3)c2C1c1cccnc1 (stereo unspecified),17%,7%,18%,-20%,-19
Cc1ccc(-c2nnc(SCC(=O)Nc3ccccc3F)o2)cc1,-9%,nt,nt,-9%,-95*
O=C(c1ccc2c(c1)N(Cc1ccc(F)cc1)C(=O)c1ccccc1S2=O)N1CCC(Cc2ccccc2)CC1 (stereo unspecified),nt,?,?,-13%,-78*
Cc1c(C(=O)Nc2nnc(C(F)(F)F)s2)oc2ccccc12,nt,-26%,60%[14.3 µM],36%,-85*
O=C(N1CCN(c2cccc(Cl)c2)CC1)C1(c2cccs2)CCOCC1,?,?,?,35µM*,?
CCOc1ccccc1Nc1nc2ccccc2[nH]1,?,-4%,2%,61%,-16
CN1CCCC1CCNS(=O)(=O)c1ccc(Br)cc1 (stereo unspecified),10µM*,?,-10%,-18%,-16
O=C(CSc1ncnc2c1nnn2Cc1ccccc1)NC1CCCC1,7%,-8%[46.1 µM],-11%,?,10
CCn1nc(NC(=O)c2cccnc2)c2cc3ccccc3nc21,-28%,?,1%,?,11
CCc1c(C)sc2c1CCN(Cc1ccc(F)cc1)C2c1ccccc1 (stereo unspecified),nt,nt,?,0%,-98*
COc1ccc2nc(C)cc(NCCN3CCOCC3)c2c1,1%,-25%[46.1 µM],2%,4%,-22
CC=CCCN1C=C(C(C)=O)C(c2ccccc2)NC1=O (stereo unspecified),nt,-22%[14.2 µM],nt,nt,nt
COc1ccccc1N1CCN(c2ncc3c(n2)CCN(Cc2ccc(C)s2)C3)CC1,nt,nt,14%[46.1 µM],?,-7
CC(=O)Nc1ccc(/C=C(\C#N)C(N)=O)cc1,6%,?,-10%,15%,-7
Cc1cnc(C)c(-c2cccc3c2OC(CNC(=O)/C=C/c2ccncc2)C3)n1 (stereo unspecified),nt,nt,nt,-9%,nt
Cc1ccc(C(=O)Nc2cccc([N+](=O)[O-])c2)cc1S(=O)(=O)Nc1ccc(NC(=O)c2ccccc2)cc1,10µM*,?,?,27%,-74*
COc1cccc(NC(=O)N2CCc3nc(NCc4cccc(Oc5ccccc5)c4)ncc3C2)c1,nt,nt,nt,-62%,?
COc1cc(CNCCO)ccc1OCC(=O)Nc1ccc(Br)cc1,5.6µM*,-29%,21%,4%,55
SMILES,HCV inh,Marburg entry inh,LASV entry inh,FMDV inh,HCMV inh
COc1ccc(NS(=O)(=O)c2ccc3nc(COc4cccc5ccccc45)[nH]c3c2)cc1,?,15µM*,?,-20%,-79*
O=C(CSc1nnc(-c2ccccc2Cl)o1)N1CCCC1,-21%,?,2.8µM*,40%,15
COc1ccc(CN2CCC(=O)N([C@H](CO)CC(C)C)CC2)cc1OC,-9%,nt,nt,-9%,-68*
Cc1ccc(/C=C2\C(=O)NC(=S)N(c3ccc(F)cc3)C2=O)o1,6%,nt,nt,32µM*,-10
CCc1ccc(C(=O)COC(=O)c2n[nH]c3ccccc23)cc1,-19%,-24%,?,-9%,-65*
Cc1ccc(-n2ncc3c(N4CCCCCC4)ncnc32)cc1Cl,nt,nt,15%[46.1 µM],63µM*,-90*
COc1cc(N)c2ncccc2c1Cl,-8%,-2%[46.1 µM],0%[46.1 µM],-9%,-31
COc1ccc2nc3n(c(=O)c2c1)-c1ccccc1C(=O)NC3Cc1ccccc1 (stereo unspecified),16%,nt,nt,nt,-13
COC(=O)c1[nH]c2cccc(Cl)c2c1NC(=O)CN(C)C1CCCCC1,?,11µM*,-2%,-5%,38
